Data on 44 compounds can be found in PubChem BioAssay AID720650 (Broad Institute, 2013).

Each structure is given as a SMILES string. Calls of active or inactive are those of the source. The rule behind the calls is not given here.

By AC50 is commonly meant the midpoint of the concentration-response curve, whichever way the signal moves.

The nature of the test: Biochemical counterscreen for C difficile toxins, absence of UDPG, inhibitor dose response (AID 720650).

As to `Cc1cnc(C(=O)OCC(=O)N2C(C)CCCC2C)cn1` (centres undefined), the AC50 entry was “inactive”.
With `CC(N)C(=O)NC(C(=O)N1CCCC1C(=O)NC(c1ccccc1)c1ccccc1)C(C)C` (centres undefined), the AC50 result is “inactive”.
Turning to `CC[n+]1ccc(/C=C/c2ccc(N(C)C)cc2)c2ccccc21`, the AC50 was 11.7 µM (active).
Under `COc1ccccc1/C=C/c1onc(C)c1S(=O)(=O)N1CCC(C(=O)NC(C)C)CC1` stands “inactive”; under `O=C(O)c1cc(NS(=O)(=O)c2ccc(NC3CCCCC3)c([N+](=O)[O-])c2)cc(C(=O)O)c1`, “inactive”.
For the compound `C=CCn1c(SCC(=O)N2CC(=O)Nc3ccccc32)nc2scc(-c3ccccc3)c2c1=O`, the AC50 result was “inactive”.
On to `CC(=O)Nc1ccc(N(C(=O)c2ccco2)C(C(=O)NC2CCCC2)c2cccs2)cc1` (centres undefined), for which the AC50 result is “inactive”.
Consider `COc1ccc(NC(=O)Nc2nc(C)cc(C)n2)c(OC)c1`, for which the AC50 entry is “inactive”.
Consider `CCOC(=O)c1ccc[n+](CC(=O)c2ccc(NC(=O)c3ccccc3)cc2)c1`, for which the AC50 entry was “inactive”.
Next, `CN(CCN1CCOCC1)C(=O)CC1C(=O)NCCN1Cc1ccccc1C(F)(F)F` (centres undefined): “inactive”; `CC1CC(=O)N(c2ccc(NCCc3ccc(O)cc3)c([N+](=O)[O-])c2)C1=O` (centres undefined): “inactive”; `CC1CN=C(Nc2cccc(S(=O)(=O)N(C)C)c2)S1` (centres undefined): “inactive”.
Next, `Oc1cc(O)cc(/C=C/c2ccc(O)c(O)c2)c1`: “inactive”.
For `O=C(NCCc1ccc(Cl)cc1)C1CCN(S(=O)(=O)c2ccc(Br)s2)CC1`, the AC50 entry was “inactive”.
Regarding `CC(Oc1ccc(Cl)cc1Cl)C(=O)Nc1ccc(O)cc1` (centres undefined), the concentration at half-maximal activity (AC50) is 12.9 µM (active).
For the compound `Cc1[nH]c(=O)c(C#N)c2c1CCCC2`, the AC50 entry is “inactive”.
On to `Cc1onc(-c2ccccc2Cl)c1C(=O)Nc1cnn(Cc2ccccc2)c1`, for which the AC50 result was “inactive”.
Under `CC(=O)Nc1cc(-c2ccc(F)cc2)[nH]n1` stands 2.6 µM (active).
Next, `CS(=O)(=O)N(CC(=O)Nc1ccc(S(=O)(=O)N2CCOCC2)cc1)c1ccccc1Br`: “inactive”; `Cc1ccc(S(=O)(=O)/N=C(/Nc2cccc(O)c2)c2ccccc2)cc1`: “inactive”; `CC(=O)N1CC[C@@H]2[C@@H](CO)Nc3ccc(-c4ccccc4)cc3[C@@H]21`: 11.5 µM (active).
Turning to `COc1ccc(C(=O)Nc2cc(Cl)ccc2C(=O)O)cc1`, the half-maximal activity concentration (AC50) is 10.4 µM (active).
Under `CC(=O)N1CCN(c2ccc(S(C)(=O)=O)cc2[N+](=O)[O-])CC1` stands “inactive”.
As for `COc1ccc(C2=NS(=O)(=O)N(C)C(C(=O)N3CCc4ccccc4C3)=C2)cc1OC`, the AC50 result was “inactive”.
In the case of `CC1(C)O[C@@H]2[C@H](O1)[C@@H](COS(=O)(=O)O)O[C@H]2n1c(=S)[nH]c2c(=O)[nH]c(N)nc21`, the AC50 result is “inactive”.
Under `c1ccc(OCCSc2nnc3sc4ccccc4n23)cc1` stands 20.6 µM (active); under `COc1cccc(C(=O)C2CCCN(Cc3ccc(F)cc3)C2)c1` (centres undefined), “inactive”.
Regarding `CCOC(=O)c1ccc(-n2c(CCC(=O)O)ccc2-c2ccc(F)cc2)cc1`, the AC50 entry is “inactive”.
Next, `Nc1ccc2nc(-c3cccs3)[nH]c2c1`: 11 µM (active); `CC(=O)C(Sc1nccc(-c2cccs2)n1)C(C)=O`: 9.69 µM (active); `O=C(OCC(=O)N1CCCc2ccccc21)c1ccc(C(F)(F)F)cc1`: “inactive”.
Next, `CN(C)CCCNC(=O)C[C@H]1CC[C@@H]2[C@@H](COc3ccc(NC(=O)c4ccc5c(c4)OCO5)cc3C(=O)N2C)O1`: “inactive”; `CN1C=CC(=CC=C2C=CC(=O)C=C2)C=C1`: 7.43 µM (active).
For `O=C(NCc1ccccc1)[C@@H]1CCCN1C(=O)[C@@H]1CCCN1C(=O)c1cccs1`, the AC50 entry was “inactive”.
Next, `CSc1nc2c(c(=O)[nH]c(=O)n2C)n1Cc1ccccc1`: “inactive”; `COc1ccc(NC(=O)C2CC(=O)N(c3ccccc3F)C2)cc1S(=O)(=O)N1CCCCC1` (centres undefined): “inactive”; `COc1ccc(S(=O)(=O)N2CCC[C@H]2C(=O)N2CCC[C@H]2C(=O)NCc2ccncc2)cc1C`: “inactive”.
For the compound `COc1cc(/C=C/c2sc3ccccc3[n+]2CCCS(=O)(=O)[O-])ccc1O`, the AC50 result is “inactive”.
Under `CN(C)c1ccc(Cl)c(NC(N)=S)c1` stands 19.2 µM (active); under `O=C(c1ccccc1)c1coc2ccc(O)c(Cl)c12`, 12.7 µM (active); under `COc1cc(/C=N/NC(=O)c2c(C)nc3ccc(Cl)cn23)cc(OC)c1OC`, “inactive”.
Regarding `O=c1[nH]c(CSc2nnc(Cc3ccccc3)o2)nc2ccccc12`, the AC50 result was “inactive”.
On to `CCNC(=O)C[C@@H]1CC[C@H]2[C@@H](COc3ccc(NC(C)=O)cc3C(=O)N2C)O1`, for which the AC50 result is “inactive”.
Consider `C[C@@H]1CN([C@@H](C)CO)C(=O)c2c(c3ccccc3n2C)-c2ccccc2CO[C@@H]1CN(C)C`, for which the AC50 entry was “inactive”.
